Screening results as filed in PubChem BioAssay.
Only a selection was taken, and hits are over-represented in it overall.
Giardia FBPA inh: Giardia lamblia aldolase inhibition | purified Giardia FBPA | A8B2U2 | actives 0.71% (n = 290,000) | Potency, µM (series often up to 59.6 µM), for inactives: at the top dose activity, negative = inhibition, actives largely listed as inhibitors | AID 2451; note: potency is the fitted concentration of half-maximal effect; % is set by controls: 0 for no effect and ±100 for the full control effect; nearly all actives have a fitted effect of over 55% in size
Target sequence (A8B2U2 whole entry, looked up): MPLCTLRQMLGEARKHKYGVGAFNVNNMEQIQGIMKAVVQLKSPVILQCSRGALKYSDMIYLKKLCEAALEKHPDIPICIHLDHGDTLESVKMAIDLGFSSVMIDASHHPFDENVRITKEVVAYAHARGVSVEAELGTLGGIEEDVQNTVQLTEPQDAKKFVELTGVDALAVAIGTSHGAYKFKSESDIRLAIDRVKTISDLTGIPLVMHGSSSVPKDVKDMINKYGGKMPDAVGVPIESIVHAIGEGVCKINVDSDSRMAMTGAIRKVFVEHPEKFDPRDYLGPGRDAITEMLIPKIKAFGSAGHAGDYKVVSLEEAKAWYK
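Giardia FBPA (40 nM reagent) was preincubated 10 min at RT with compound (up to 57.5 uM final), then substrate plus GAPDH/TPI/NAD/arsenate coupling system with diaphorase/resazurin was added; resorufin fluorescence (525/598 nm) was read after 20 min.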
Cycloheximide cs: affects cycloheximide protein synthesis inhibition readout, counter-screen; cell reporter, cycloheximide protein synthesis inhibition counterscreen; max response, %; actives 12% (n = 300,000); AID 2314; in the data active = max response mostly above about 13%, no sharp cut-off; inactive = mostly below about 14%; note: read at 38.3 µM for the half of the compounds with a filed dose; 0% is about no effect
Sm TGR block: S. mansoni TGR enzyme inhibition; AID 485364; Q962Y6; purified TGR, DTNB reduction, TNB absorbance 405 nm; Potency, µM (top dose mostly 114 µM), without a hit: at the top dose activity change, negative = inhibition, usual class: inhibitors; actives 3% (n = 360,000); note: potency is the fitted concentration of half-maximal effect; % is set by controls: 0 for no effect and ±100 for the full control effect; nearly all actives have a fitted effect of over 60% in size
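TGR 20 nM + NADPH 100 uM (dispensed conc.), cpd preinc 15 min RT; start with NADPH (500 uM addition) then DTNB (15 mM addition). Kinetic TNB absorbance, 405 nm filter. Four-parameter Hill fit across titration.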
Tb PYK inh: blocks Trypanosoma brucei pyruvate kinase; Q57TT1; TbPYK enzyme, Kinase-Glo Plus ATP luminescence, 45 min; Potency, µM (highest dose often 76.8 µM), for inactives: top-dose activity, negative = inhibition, usual class: inhibitors; actives 0.12% (n = 410,000); AID 624173; note: potency is the fitted concentration of half-maximal effect; % is set by controls: 0 for no effect and ±100 for the full control effect; nearly all actives have a fitted effect of over 50% in size
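Activity of T. brucei pyruvate kinase was followed by Kinase-Glo Plus luminescence after the enzyme reacted 45 min at room temperature with 130 uM ADP (final) and substrate. Test compounds were added before ADP at multiple concentrations.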
LmPK inhibitor: inhibitors of Leishmania mexicana pyruvate kinase; purified LmPK, Kinase-Glo ATP luminescence, 1 h; Potency, µM (highest dose often 57.5 µM), for the others: top-dose activity change, negative = inhibition, actives largely listed as inhibitors; actives 0.37% (n = 290,000); AID 1721; note: potency is the fitted concentration of half-maximal effect; % is set by controls: 0 for no effect and ±100 for the full control effect
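Pyruvate kinase activity monitored as ATP production (luciferase luminescence). Conditions: 0.1 nM enzyme, 0.5 mM PEP, 0.1 mM ADP, 1 h, RT; normalized against uninhibited and no-enzyme wells.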
Shiga inhibitor: Shiga toxin inhibition; inhibition, % at 38.7 µM; AID 2315; Vero cells, Shiga toxin protein synthesis inhibition reporter; actives 9.2% (n = 290,000); in the data active = inhibition mostly above about 28%, no sharp cut-off; inactive = mostly below about 43%; note: 0% is about no effect
Starred values were filed as active, the others as inactive; ? = inconclusive; nt = not tested or not shown; + = active, no number; ! = a repeat was not active; [ ] = dose if it differs, or a comment. Unless noted, calls come from the whole dose curve; as a rule, active = well fitted curve in the direction sought with a large enough effect; inconclusive = small, poorly fitted or top-dose-only effect, or another doubt; inactive = no such curve, though single readings can be large; an effect the other way counts as inactive or inconclusive.

SMILES | Giardia FBPA inh | Cycloheximide cs | Sm TGR block | Tb PYK inh | LmPK inhibitor | Shiga inhibitor
O=C(O)c1nc2ccccc2nc1C(=O)O | -17% | 46* | 9% | -12% | 3% | 81*
CCOC(=O)C1=C(C)NC(C)=C(C(=O)OC)[C@@H]1c1cccc(Cl)c1Cl | 1%[21.7 µM] | nt | nt | nt | nt | nt
NS(=O)(=O)c1ccc(NC(=S)NNC(=O)c2ccc(Br)o2)cc1 | nt | 15* | ? | -24% | -3% | 35
Cc1ccc(-n2c3c(c(=O)[nH]c2=O)C(NS(=O)(=O)c2ccc(C)cc2)(C(F)(F)F)C(=O)N3)cc1 (centres undefined) | -10% | -3 | 9% | -11% | 0% | -11
COCCNc1oc(COc2cccc(C)c2)nc1C#N | 1% | 19* | -28% | 0% | -1% | +
C=CCc1cccc(/C=C/c2cc(=O)c3ccccc3[nH]2)c1O | -16% | 25* | -4% | -4% | -1% | 65*
Clc1ccc2c(N3CCOCC3)ccnc2c1 | 6% | -2 | -10% | 2% | -1% | nt
CC1CCC(NC(=O)C2COc3ccccc3O2)CC1 (centres undefined) | nt | nt | ? | -3% | nt | nt
O=C(COC(=O)c1ccccc1NCCO)NCCC1=CCCCC1 | nt | nt | 0% | 0% | nt | nt
Cc1ccc(-c2cc(C3C4C=CCC(C)C4C(=O)N3Cc3ccccc3)ccc2F)cc1 (centres undefined) | -2% | 7 | nt | nt | nt | 6
COC(OC)c1ccnc(-c2ccc(OC(C)=O)cc2)n1 | 0% | 22* | 0% | -5% | 0% | 50
Cc1cccc(N2CCN(C(=O)c3cccc(S(=O)(=O)N4CCOCC4)c3)CC2)c1C | nt | nt | -3% | 4% | nt | nt
COc1ccc(C(=O)Nc2sc(C)c(C)c2CN2CC(C)OC(C)C2)cc1 (centres undefined) | 4% | 31* | -10% | 4% | 3% | 68*
C#CCNC(=O)C1=C[C@@H](C2CC2)C[C@@H](OCCCCO)O1 | -9% | -4 | ? | 1% | -2% | -2
O=C1[C@H]2[C@H]3[C@H](O)[C@H](O)C/C(=N/OC[C@@H](O)COCc4ccco4)[C@@H]3CC[C@@H]2C(=O)N1Cc1ccccc1 | 1%[12.9 µM] | nt | nt | nt | nt | nt
Cc1ccc(CNC(=O)[C@H]2C[C@@H]2[C@H](NP(=O)(c2ccccc2)c2ccccc2)c2ccccc2)c(F)c1F | 5% | nt | nt | nt | nt | nt
COc1cc(OC)c(NC(=O)CCCn2c(=O)oc3ccccc32)cc1Cl | -7% | -2 | -8% | -6% | 0% | -14
O=C(N/N=C/c1cccnc1)c1ccccc1Cl | 7% | 17* | 10% | -2% | -6% | 61*
CCc1ccc(Nc2ncc3c(n2)CC(C)CC3=O)cc1 (centres undefined) | 2% | 47* | 4% | 4% | 3% | 96*
COc1ccc(-c2cn3nc(N4CCC(C(=O)NCc5ccccc5F)CC4)sc3n2)cc1 | nt | nt | 1% | -11%[15.4 µM] | nt | nt
CC1=CC(C)=Nc2ccc(C)cc2N1 | ? | 27* | 0% | 0% | 1% | 94*!
Cc1ncc(N=Nc2ccc(F)cc2)c(-c2ccc(Cl)cc2)n1 | 0% | -3 | -5% | -8% | 4% | -4
Cc1cc(C)c(NC(=O)Cn2ccn(-c3cccc(Cl)c3)c(=O)c2=O)c(C)c1 | nt | nt | -6% | -5% | nt | nt
CCOC(=O)c1c(C)c(-c2ccccc2)n(CC(=O)Nc2cc(C)ccc2OC)c1C | nt | nt | 0% | 1% | nt | nt
Cn1c(=O)n(CCOc2ccccc2Cl)c2ccccc21 | -6% | 50* | -1% | -9% | 1% | 79*
SMILES | Giardia FBPA inh | Cycloheximide cs | Sm TGR block | Tb PYK inh | LmPK inhibitor | Shiga inhibitor
O=C(Oc1ccc(Cl)cc1)N1CCOCC1 | 6% | 16* | 9% | -29% | 1% | 27*
CCOc1ccc(CC(=O)Nc2c(C(=O)Nc3ccc(OC)cc3OC)oc3ccccc23)cc1 | nt | nt | 1% | 2% | nt | nt
COc1ccc(NC(=S)NNC(=O)CNc2ccc(Cl)cc2)cc1 | 11% | 0 | 3% | -2% | -2% | 8
O=c1nccc(N/N=C/c2ccccc2)[nH]1 | ? | 37* | 1% | -14% | -4% | 37*
O=C(NN=C1CCCCC1)Nc1ccccc1Cl | nt | nt | -23% | 0% | nt | nt
O=C(CC1Sc2ncnn2C1=O)Nc1ccc(Cl)cc1 (centres undefined) | ? | 0 | 5.6µM* | -4% | 4% | -1
O=C(Nc1ccc2nsnc2c1)NC1CCCCC1 | ? | 50* | -1% | -15% | -2% | 72
CCCCCn1c(C(C)NC(=O)c2ccccc2)nc2ccccc21 (centres undefined) | nt | nt | 8% | 6% | nt | nt
CC(C)CC1C(C#N)=C(N)OC2=C1C(=O)CC(c1ccccc1)C2 (centres undefined) | -8% | 2 | 0% | -1% | -1% | 2
CCOc1ccc(C(=O)CC(NCc2cccs2)C(=O)O)cc1 (centres undefined) | -4% | -2 | 6.3µM* | -19% | -2% | 16
Cc1cc(C(=O)N/N=C/c2c(C)[nH]n(-c3ccccc3)c2=O)n[nH]1 | -9% | 9 | 0% | 4% | -3% | -7
O=C(Nc1ccc(Br)cc1F)c1cccnc1 | 5% | 15 | 0% | -3% | -4% | 86*
CCC1CCCCN1C(=O)CSc1nnc(-c2ccc(Cl)cc2)o1 (centres undefined) | 3% | -4 | -25% | 1% | 14% | -4
CCn1ccc2c(OCC(=O)Nc3ccc(C)c(Cl)c3)cccc2c1=O | nt | nt | -18% | -7% | nt | nt
C/C(CC(=O)Nc1ccc2c(c1)OCO2)=N\NC(=O)c1ccccc1N | 5% | 59* | ? | -1% | 0% | 101*
COc1ccc(CNc2oc(/C=C/c3cccc(OC)c3)nc2C#N)cc1 | nt | nt | -2% | 0% | nt | nt
Oc1ccc(-c2csc(Nc3ncccn3)n2)cc1 | -7% | 39* | 6% | -7% | -4% | 122*
CC1Cc2ccccc2N1C(=O)CCn1c(=O)sc2ccccc21 (centres undefined) | -12% | 12* | 11% | 2% | 6% | 59
Fc1ccc(CNc2ncnc3c2cnn3-c2ccccc2)cc1 | 7% | 17 | 3% | -6% | 9% | 22
CC(C)c1ccc(C2C(C(=O)c3ccco3)=C(O)C(=O)N2CCN2CCOCC2)cc1 (centres undefined) | -25% | 11 | ? | -7% | 9% | 23
Cc1nc2ccccc2c(=O)[nH]1 | 5% | -9 | -8% | 8% | -5% | -4
O=C(CSc1nnnn1-c1ccc2c(c1)OCCO2)OC1CCCCC1 | -1% | 34* | -10% | 1% | 4% | 102*
Cn1cccc1C(=O)N1CCC[C@@]2(CCN(C(c3ccccc3)c3ccccc3)C2)C1 | 4% | nt | nt | -4% | nt | nt
COc1ccc(NC(=O)c2cccs2)cc1O | -2% | 58* | -2% | -8% | -13% | 70*
C=C1CC2C(=O)N(Cc3cc(OC)ccc3OC)C(C(=O)OCC)C1N2C (centres undefined) | 6% | 10 | nt | nt | nt | 10
O=C(Nc1cccnc1)Nc1ccc(Br)cc1Cl | 4% | 29* | 0% | -7% | -2% | 56*
CC1CCCN(C(=O)Cn2ncc3c([nH]c4ccccc43)c2=O)C1 (centres undefined) | nt | nt | 8% | 2% | nt | nt
O=C(c1ccco1)N1CCN(C(=O)c2cc(-c3ccccn3)nc3ccccc23)CC1 | 2% | -1 | 35µM* | -7% | 0% | 13
